Source: PubChem BioAssay (NCI)
Compounds without any hit were thinned out: in the full panel of roughly 83,000, 20% have a hit.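 Activity criterion: percent growth below 10, measured after cells in 96-well plates were exposed to a single compound concentration for 48 hours.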 Calls of active or inactive are those of the source.

Columns and labels:
Assay in all cases: NCI-60 one-dose screen, 48 h (100 = growth as untreated, 0 = no growth, -100 = all killed)
Conditions in all cases: 10 µM
SK-MEL-2 melanoma = tested on: SK-MEL-2 melanoma
EKVX NSCLC = tested on: EKVX NSCLC
SN12C renal = tested on: SN12C renal
UO-31 renal = tested on: UO-31 renal
TK-10 renal = tested on: TK-10 renal
ACHN renal = tested on: ACHN renal
CAKI-1 renal = tested on: CAKI-1 renal
A498 renal = tested on: A498 renal
CCRF-CEM leukemia = tested on: CCRF-CEM leukemia
RPMI-8226 leukemia = tested on: RPMI-8226 leukemia
OVCAR-8 ovarian = tested on: OVCAR-8 ovarian
OVCAR-5 ovarian = tested on: OVCAR-5 ovarian
OVCAR-4 ovarian = tested on: OVCAR-4 ovarian
SK-OV-3 ovarian = tested on: SK-OV-3 ovarian
IGROV1 ovarian = tested on: IGROV1 ovarian
OVCAR-3 ovarian = tested on: OVCAR-3 ovarian
HS 578T breast = tested on: HS 578T breast
NCI/ADR-RES ovarian = tested on: NCI/ADR-RES ovarian

Measured: growth

COc1cc(Cn2c(C(F)(F)F)cc3c(Cl)ncnc32)ccn1
active: SK-MEL-2 melanoma -81.7% | CAKI-1 renal -57.6% | CCRF-CEM leukemia -14.3% | RPMI-8226 leukemia 6.17% | OVCAR-8 ovarian -16% | OVCAR-4 ovarian -58.4% | IGROV1 ovarian -90.6% | OVCAR-3 ovarian -52.4%
inactive: EKVX NSCLC 73% | SN12C renal 51.3% | UO-31 renal 68.3% | TK-10 renal 97.1% | ACHN renal 74.8% | A498 renal 103% | OVCAR-5 ovarian 93.7% | SK-OV-3 ovarian 75.4% | HS 578T breast 11.2% | NCI/ADR-RES ovarian 67.7%

CCN1CCN(c2ccc(NC(=O)Nc3ccc(-c4cc(C(=O)NC)c5ncccc5n4)cc3)cc2C(F)(F)F)CC1
active: SK-MEL-2 melanoma -72.8% | EKVX NSCLC -100% | SN12C renal -96.5% | UO-31 renal -100% | TK-10 renal -98.9% | ACHN renal -100% | CAKI-1 renal -100% | A498 renal -98.4% | CCRF-CEM leukemia -52.5% | RPMI-8226 leukemia -50.3% | OVCAR-8 ovarian -94.1% | OVCAR-5 ovarian -100% | OVCAR-4 ovarian -100% | SK-OV-3 ovarian -88.7% | IGROV1 ovarian -98.2% | OVCAR-3 ovarian -100% | NCI/ADR-RES ovarian -65.3%

O=C(COc1ccc(NC(=O)Nc2ccc(Cl)cc2)cc1)N=Nc1c(O)[nH]c2ccc([N+](=O)[O-])cc12
active: SK-MEL-2 melanoma -15.7% | CCRF-CEM leukemia -36.9% | OVCAR-4 ovarian -11.6% | OVCAR-3 ovarian -55.9%
inactive: EKVX NSCLC 88.3% | SN12C renal 32.3% | UO-31 renal 77.2% | TK-10 renal 101% | ACHN renal 93.4% | CAKI-1 renal 96.3% | A498 renal 119% | RPMI-8226 leukemia 22.3% | OVCAR-8 ovarian 16.1% | OVCAR-5 ovarian 69.4% | SK-OV-3 ovarian 85.2% | IGROV1 ovarian 79.5% | HS 578T breast 13.7% | NCI/ADR-RES ovarian 92.6%

COC(=O)CC1CC1C1Cc2c(nc(N(C)S(C)(=O)=O)nc2C(C)C)-c2ccc(F)cc21 (stereo not given)
inactive: SK-MEL-2 melanoma 80.9% | EKVX NSCLC 87% | SN12C renal 94.9% | UO-31 renal 71.5% | TK-10 renal 114% | ACHN renal 86.6% | CAKI-1 renal 52.1% | A498 renal 117% | CCRF-CEM leukemia 61.5% | RPMI-8226 leukemia 46% | OVCAR-8 ovarian 80.6% | OVCAR-5 ovarian 90% | OVCAR-4 ovarian 82.3% | SK-OV-3 ovarian 106% | IGROV1 ovarian 81.4% | HS 578T breast 84.6% | NCI/ADR-RES ovarian 71.8%

C=C(C)[C@@H]1CC[C@]2(COP(=O)(OCC)OCC)CC[C@]3(C)[C@H](CC[C@@H]4[C@@](C)(CCCN)[C@H](C(=C)C)CC[C@]43C)[C@@H]12
active: CCRF-CEM leukemia 2.27% | RPMI-8226 leukemia -34.4%
inactive: SK-MEL-2 melanoma 27.2% | EKVX NSCLC 21.6% | SN12C renal 14.7% | UO-31 renal 16.7% | TK-10 renal 57.4% | ACHN renal 22.3% | CAKI-1 renal 19.5% | A498 renal 61.1% | OVCAR-8 ovarian 26% | OVCAR-5 ovarian 43.2% | OVCAR-4 ovarian 23.2% | SK-OV-3 ovarian 46.2% | IGROV1 ovarian 40.4% | OVCAR-3 ovarian 24.2% | HS 578T breast 31.3% | NCI/ADR-RES ovarian 18.9%

CC1(C)CC[C@]2(C(=O)Nc3ccccc3)CC[C@]3(C)C(=CC[C@@H]4[C@@]5(C)CC[C@H](N)C(C)(C)[C@@H]5CC[C@]43C)[C@H]2C1
active: OVCAR-8 ovarian -66.5%
inactive: SK-MEL-2 melanoma 107% | EKVX NSCLC 90.5% | SN12C renal 87.7% | UO-31 renal 71.5% | TK-10 renal 107% | ACHN renal 90.3% | CAKI-1 renal 79.9% | A498 renal 131% | CCRF-CEM leukemia 32.6% | RPMI-8226 leukemia 19.7% | OVCAR-5 ovarian 84.4% | OVCAR-4 ovarian 76.8% | SK-OV-3 ovarian 96.5% | IGROV1 ovarian 96% | OVCAR-3 ovarian 105% | HS 578T breast 93.2% | NCI/ADR-RES ovarian 66.5%

Cc1ccc(NC(=O)NCn2c(=O)[nH]c3ccccc3c2=O)cc1
inactive: SK-MEL-2 melanoma 93.1% | EKVX NSCLC 87.6% | SN12C renal 68.6% | UO-31 renal 44.5% | TK-10 renal 72.5% | ACHN renal 35% | CAKI-1 renal 61.4% | A498 renal 90.4% | CCRF-CEM leukemia 97.5% | RPMI-8226 leukemia 92.7% | OVCAR-8 ovarian 39.9% | OVCAR-5 ovarian 94.2% | OVCAR-4 ovarian 50.8% | SK-OV-3 ovarian 57.8% | IGROV1 ovarian 76.6% | OVCAR-3 ovarian 87.6% | HS 578T breast 55.3% | NCI/ADR-RES ovarian 70.7%

O=C1CCC(N2Cc3c(C#CCCCNC(=O)c4ccc(NC(=O)[C@@H]5NC6(CCCCC6)[C@@]6(C(=O)Nc7cc(Cl)ccc76)[C@H]5c5cccc(Cl)c5F)cc4)cccc3C2=O)C(=O)N1 (stereo not given in full)
inactive: SK-MEL-2 melanoma 76.4% | EKVX NSCLC 51.6% | SN12C renal 74.3% | UO-31 renal 30.3% | TK-10 renal 79.8% | ACHN renal 26.2% | CAKI-1 renal 36.1% | A498 renal 94.9% | CCRF-CEM leukemia 47.9% | RPMI-8226 leukemia 43.7% | OVCAR-8 ovarian 69% | OVCAR-5 ovarian 76.6% | OVCAR-4 ovarian 56.5% | SK-OV-3 ovarian 74.2% | IGROV1 ovarian 11.7% | OVCAR-3 ovarian 72.3% | HS 578T breast 46.2% | NCI/ADR-RES ovarian 85.7%

C=C(C)[C@@H]1CC[C@]2(C)[C@H](CC=C3[C@@H]4CC(C)(C)CC[C@]4(C(=O)N4CCOCC4)CC[C@]32C)[C@@]1(C)CCCN
active: SK-MEL-2 melanoma -92.1% | EKVX NSCLC -84.1% | SN12C renal -89.1% | UO-31 renal -100% | TK-10 renal -95.7% | ACHN renal -100% | CAKI-1 renal -96.3% | A498 renal -89.5% | CCRF-CEM leukemia -57.2% | RPMI-8226 leukemia -51.2% | OVCAR-8 ovarian -66.3% | OVCAR-5 ovarian -98.9% | OVCAR-4 ovarian -89.4% | SK-OV-3 ovarian -94.6% | IGROV1 ovarian -91.2% | OVCAR-3 ovarian -84.8% | HS 578T breast -63.4% | NCI/ADR-RES ovarian -59.8%
